Assay results published in PubChem BioAssay (Tox21).
Records with an inconclusive call do not appear. The source made the active and inactive calls. Unless noted, the call rests on the fitted dose curve; in most records, active means well fitted curve in the direction sought with a large enough effect in the repeat runs; inconclusive means weak or mixed curves; inactive means no such curve, though single readings can be large; an effect the other way counts as inactive or inconclusive.

What was measured:
[1] = qHTS assay for small molecule agonists of the p53 signaling pathway (AID 651631; calls by dose curve; further: nearly all actives have a fitted effect of over 15% in size)
In short: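 Stably transfected HCT-116 cells (beta-lactamase behind p53 response elements) get compounds after a 5 h settling period; 16 h later at 37 °C, FRET substrate is loaded and fluorescence read after 2 h.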

[2] = qHTS assay for small molecules that induce genotoxicity in human embryonic kidney cells expressing luciferase-tagged ATAD5 (AID 651632); further: nearly all actives have a fitted effect of over 15% in size
In short: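 Increased luciferase signal from ATAD5-tagged reporter cells indicates DNA-damage-driven ATAD5 induction. HEK293T cells are treated for 16 hr at 37C before detection with Amplite.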

[3] = qHTS assay for small molecule agonists of the p53 signaling pathway - cell viability (AID 651633; calls by dose curve;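 further: p53RE-bla HCT reporter cells with a stable beta-lactamase p53 reporter; nearly all actives have a fitted effect of over 30% in size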)
In short: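 p53RE-bla cells were treated with compound for 16 hours at 37 C. Cytotoxicity was then measured as CellTiter-Glo luminescence after 30 min at room temperature.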

[4] = qHTS assay for small molecules that induce genotoxicity in human embryonic kidney cells expressing luciferase-tagged ATAD5 - cell viability (AID 651634; calls by dose curve; further: nearly all actives have a fitted effect of over 25% in size)
In short: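 Cytotoxicity counterscreen in HEK293T cells bearing an ATAD5-luciferase reporter: live-cell protease activity measured by CellTiter-Fluor fluorescence after 15.5 hr compound exposure.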

[5] = qHTS assay for small molecule disruptors of the mitochondrial membrane potential - cell viability (AID 720634; calls by dose curve;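 further: human HepG2 liver cancer cells; nearly all actives have a fitted effect of over 20% in size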)
In short: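 After overnight attachment at 37 C, HepG2 cells received compound or DMSO vehicle for 1 hr. Viability is then taken from ATP-driven luminescence following a 30 min room-temperature CellTiter-Glo step.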

[6] = qHTS assay for small molecule disruptors of the mitochondrial membrane potential (AID 720635)
In short: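 HepG2 cells exposed to compound 1 hr at 37C, then Mito-MPS dye 30 min. Ratio read of aggregate (540/590 nm) versus monomer (490/535 nm) fluorescence.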

[7] = qHTS assay to test for compound auto fluorescence at 590 nm (red) in HepG2 cells (AID 720674)
In short: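 Seeding: 2,000 HepG2 cells/well, MEM/10% FBS, overnight 37 C. Dosing: compound vs DMSO. Incubation: 1 hr, 37 C, 5% CO2. Read: fluorescence 540 ex/590 em, Rose Bengal sodium as red reference.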

[8] = qHTS assay to test for compound auto fluorescence at 535 nm (green) in HepG2 cells (AID 720675)
[9] = qHTS assay to test for compound auto fluorescence at 460 nm (blue) in HEK293 cells (AID 720678)
In short: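 Blue-channel (Ex/Em 405/460 nm) intensity measured in HEK293 cultures after overnight compound exposure at 37C; signal expressed relative to triamterene. Cells plated 2,000 per well in 10% dialyzed FBS medium and allowed 4-5 hr to attach.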

[10] = qHTS assay to test for compound auto fluorescence at 590 nm (red) in HEK293 cells (AID 720679)
In short: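 Red-channel autofluorescence (Ex/Em 540/590 nm; Rose Bengal sodium reference) was measured after overnight 37C, 5% CO2 exposure of attached HEK293 cells, 2,000 per well in medium with 10% dialyzed FBS.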

[11] = qHTS assay to test for compound auto fluorescence at 535 nm (green) in HEK293 cells (AID 720680)
[12] = qHTS assay to test for compound auto fluorescence at 460 nm (blue) in HEK293 cell free culture (AID 720681)
In short: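 Compounds were added to cell-free DMEM with 10% FBS and fluorescence read directly. The blue channel used 405 nm excitation and 460 nm emission, with triamterene as the reference fluorophore.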

[13] = qHTS assay to test for compound auto fluorescence at 535 nm (green) in HEK293 cell free culture (AID 720682)
In short: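 Using fluorescein as calibrant, autofluorescence was quantified at 485/535 nm in cell-free DMEM containing 10% FBS after pintool addition of compound or vehicle.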

[14] = qHTS assay to test for compound auto fluorescence at 590 nm (red) in HEK293 cell free culture (AID 720683)
In short: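 Cell-free wells of DMEM with 10% FBS received compound, and intrinsic fluorescence was read at excitation/emission 540/590 nm. Values expressed as equivalence to Rose Bengal sodium.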

[15] = qHTS assay to test for compound auto fluorescence at 590 nm (red) in HepG2 cell free culture (AID 720684)
In short: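 Compounds are added to culture medium (MEM, 10% FBS) lacking cells, then fluorescence is read at excitation 540 nm, emission 590 nm, with Rose Bengal sodium as the equivalency standard.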

[16] = qHTS assay to test for compound auto fluorescence at 460 nm (blue) in HepG2 cell free culture (AID 720685)
In short: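 Compound (23 nL) or DMSO pinned into cell-free MEM with 10% FBS; blue fluorescence read at 405/460 nm excitation/emission, expressed as auto-fluorescence equivalency to triamterene.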

[17] = qHTS assay to test for compound auto fluorescence at 460 nm (blue) in HepG2 cells (AID 720687)
In short: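 HepG2 cells in MEM with 10% FBS, attached overnight at 37 C, were exposed to compound or DMSO for 1 hr at 37 C, 5% CO2. Blue fluorescence was read at 405/460 nm, with triamterene as reference fluorophore.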

[18] = molecular target: Glucocorticoid receptor (Homo sapiens) (UniProt P04150); test: qHTS assay to identify small molecule antagonists of the glucocorticoid receptor (GR) signaling pathway (AID 720692; active means well fitted inhibition curve with a large enough effect in the signal ratio in the repeat runs, not every such curve was filed as active; the % refers to the signal ratio)
Chain of Glucocorticoid receptor (Homo sapiens) (P04150 whole entry, looked up): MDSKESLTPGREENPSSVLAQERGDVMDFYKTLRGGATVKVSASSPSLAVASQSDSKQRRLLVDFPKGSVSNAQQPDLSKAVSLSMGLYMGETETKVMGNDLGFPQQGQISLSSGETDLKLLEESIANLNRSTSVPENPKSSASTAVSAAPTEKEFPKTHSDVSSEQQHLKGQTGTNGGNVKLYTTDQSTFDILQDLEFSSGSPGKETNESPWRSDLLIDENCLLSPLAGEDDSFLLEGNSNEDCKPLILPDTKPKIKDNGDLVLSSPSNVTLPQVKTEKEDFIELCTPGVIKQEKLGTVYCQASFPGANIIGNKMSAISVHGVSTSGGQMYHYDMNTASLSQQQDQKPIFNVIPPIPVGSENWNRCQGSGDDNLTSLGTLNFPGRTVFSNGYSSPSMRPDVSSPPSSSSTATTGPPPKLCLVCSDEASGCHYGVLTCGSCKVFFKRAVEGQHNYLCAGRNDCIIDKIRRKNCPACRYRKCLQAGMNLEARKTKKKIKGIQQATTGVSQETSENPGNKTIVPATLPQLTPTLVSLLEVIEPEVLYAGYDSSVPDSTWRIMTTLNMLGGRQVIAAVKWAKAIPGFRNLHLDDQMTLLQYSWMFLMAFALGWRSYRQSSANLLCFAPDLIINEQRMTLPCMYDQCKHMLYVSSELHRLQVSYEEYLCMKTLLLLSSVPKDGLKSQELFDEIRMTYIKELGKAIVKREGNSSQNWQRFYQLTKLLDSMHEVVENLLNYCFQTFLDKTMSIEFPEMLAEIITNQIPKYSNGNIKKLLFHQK
In short: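 Cells plated, rested 4 h at 37 C/5% CO2; compounds in DMSO pin-transferred; dexamethasone added to 5 nM final; 18 h at 37 C; B/G FRET substrate added, 2 h room temperature; fluorescence measured.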

[19] = molecular target: Glucocorticoid receptor (Homo sapiens) (UniProt P04150); test: qHTS assay to identify small molecule agonists of the glucocorticoid receptor (GR) signaling pathway (AID 720691; active means well fitted activation curve with a large enough effect in the signal ratio in the repeat runs, not every such curve was filed as active; the % refers to the signal ratio); settings: GR-bla HeLa, beta-lactamase reporter ratio, 18 h; activation: at 62.4 µM (top of the series)
In short: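 Agonist mode in a HeLa line carrying a GRE-controlled beta-lactamase reporter. Compounds act for 18 h at 37 C before a 2 h room-temperature FRET substrate step and fluorescence reading.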

[20] = qHTS assay to test for compound auto fluorescence at 535 nm (green) in HepG2 cell free culture (AID 720686)

Measured: Potency

Cc1cn([C@H]2C[C@H](O)[C@@H](CO)O2)c(=O)[nH]c1=O
not listed: [19] | [20]
inactive: all other assays above

O=C(O)c1cc(O)c2c(c1)[C@H]([C@H]1c3cc(C(=O)O)cc(O)c3C(=O)c3c(O[C@@H]4O[C@H](CO)[C@@H](O)[C@H](O)[C@H]4O)cccc31)c1cccc(O[C@@H]3O[C@H](CO)[C@@H](O)[C@H](O)[C@H]3O)c1C2=O
not listed: [20]
inactive: all other assays above

O=C(O)Cc1nn(Cc2ccc(Br)cc2F)c(=O)c2ccccc12
not listed: [8] | [18] | [19]
inactive: all other assays above

CO[C@H]1C[C@H](O[C@H]2[C@H](C)[C@@H](O[C@@H]3O[C@H](C)C[C@H](N(C)C)[C@H]3O)[C@@H](C)C[C@]3(CO3)C(=O)[C@H](C)[C@@H](O)[C@@H](C)[C@@H](C)OC(=O)[C@@H]2C)O[C@@H](C)[C@@H]1O
not listed: [8]
inactive: all other assays above

Nc1cc(Cl)c(NC2=NCCN2)c(Cl)c1
not listed: [8]
inactive: all other assays above

CN[C@H](CC(C)C)C(=O)N[C@H]1C(=O)N[C@@H](CC(N)=O)C(=O)N[C@H]2C(=O)N[C@H]3C(=O)N[C@H](C(=O)N[C@@H](C(=O)O)c4cc(O)cc(O)c4-c4cc3ccc4O)[C@H](O)c3ccc(c(Cl)c3)Oc3cc2cc(c3O[C@@H]2O[C@H](CO)[C@@H](O)[C@H](O)[C@H]2O[C@H]2C[C@](C)(N)C(O)[C@H](C)O2)Oc2ccc(cc2Cl)[C@H]1O (stereo not given in full)
not listed: [13]
inactive: all other assays above

COc1cc2c(c(OC)c1OC)-c1c(cc3c(c1OC)OCO3)C[C@@H](C)[C@](C)(O)C2
not listed: [13]
inactive: all other assays above

C=CC[N@@+]12CC[C@@]34c5ccccc5N5/C=C6/[C@H]7C[C@H]8[C@@]9(CC[N@@+]8(CC=C)C/C7=C/CO)c7ccccc7N(/C=C(/[C@@H](C[C@@H]31)/C(=C\CO)C2)[C@H]54)[C@@H]69
not listed: [8]
inactive: all other assays above

C[C@@H]1O[C@@H](OC[C@H]2O[C@@H](Oc3c(-c4ccc(OCCO)c(OCCO)c4)oc4cc(OCCO)cc(O)c4c3=O)[C@H](O)[C@@H](O)[C@@H]2O)[C@H](O)[C@H](O)[C@H]1O
not listed: [9]
inactive: all other assays above

CC(C)CCC[C@@H](C)[C@H]1CC[C@H]2[C@@H]3CC=C4C[C@@H](O)CC[C@]4(C)[C@H]3CC[C@]12C
not listed: [13]
inactive: all other assays above

CC(=O)OCC1=C(C(=O)O)N2C(=O)[C@@H](NC(=O)Cc3ccccc3)[C@H]2SC1
not listed: [8]
inactive: all other assays above

NCCCC[C@H](NC(=O)[C@@H]1CCCN1C(=O)[C@@H]1CSSC[C@H](N)C(=O)N[C@@H](Cc2ccc(O)cc2)C(=O)N[C@@H](Cc2ccccc2)C(=O)N[C@@H](CCC(N)=O)C(=O)N[C@@H](CC(N)=O)C(=O)N1)C(=O)NCC(N)=O
not listed: [8]
inactive: all other assays above
